Source: PubChem BioAssay
Activity calls are given as the source filed them. The rule behind the calls is not given here.

Target: Pantothenate synthetase (Mycobacterium tuberculosis (strain ATCC 25618 / H37Rv)) (UniProt P9WIL5)
Experiment: Coupled enzyme confirmation of inhibitors against recombinant Mtb PanC (AID 375);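 note: 0% = full reaction with vehicle and 100% = no enzyme background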
Conditions: coupled enzyme assay; at 10 µM, active compounds read high

Pantothenate synthetase (Mycobacterium tuberculosis (strain ATCC 25618 / H37Rv)), sequence (P9WIL5 whole entry, looked up): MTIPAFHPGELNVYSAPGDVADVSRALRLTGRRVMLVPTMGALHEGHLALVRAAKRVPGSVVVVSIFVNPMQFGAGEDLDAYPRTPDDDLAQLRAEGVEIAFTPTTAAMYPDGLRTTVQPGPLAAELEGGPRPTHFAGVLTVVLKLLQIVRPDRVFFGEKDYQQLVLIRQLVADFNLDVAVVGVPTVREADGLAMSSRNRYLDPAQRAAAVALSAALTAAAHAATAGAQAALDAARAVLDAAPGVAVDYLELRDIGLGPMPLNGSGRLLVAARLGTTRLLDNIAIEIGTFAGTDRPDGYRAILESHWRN

Compound	inhibition
CC(C)(C)NC(=O)Cn1nnnc1-c1nonc1N	4% (inactive)
Cc1ccc(/C=c2\s/c(=C(/C#N)C(=O)N3CCCC3)n(Cc3ccco3)c2=O)s1	0% (inactive)
COc1ccc(N2CCN(C(=O)CSc3ccccc3)CC2)cc1	6% (inactive)
O=C(NCCC1=CCCCC1)C1CCN(S(=O)(=O)c2cccc3cccnc23)CC1	19% (inactive)
Cc1nc2sc(C(c3ccc(Br)cc3)N3CC(C)OC(C)C3)c(O)n2n1 (stereo unspecified)	0% (inactive)
CCOC(=O)CN1C2=NCCN2c2ccccc21	6% (inactive)
CC(C)Sc1nc2c(c(=O)n1-c1ccc(F)cc1)SCC2	1% (inactive)
COc1ccccc1NC(=O)C1CC(=O)N(c2ccc(F)cc2)C1 (stereo unspecified)	0% (inactive)
CCCC1O[C@@H]2C[C@H]3[C@@H]4CCC5=CC(=O)C=C[C@]5(C)[C@H]4[C@@H](O)C[C@]3(C)[C@]2(C(=O)CO)O1 (stereo partly specified)	4% (inactive)
COC(=O)c1ccccc1NC(=O)C1CC(=O)N(c2ccccc2)C1 (stereo unspecified)	4% (inactive)
Nc1nc(N)nc(-c2ccccc2)n1	0% (inactive)
O=C(c1ccc(S(=O)(=O)N2CCC(c3nc4ccccc4s3)CC2)cc1)N1CCOCC1	0% (inactive)
Cc1ccc(CSc2nc3c(c(=O)[nH]2)C(c2ccncc2)C2=C(CCCC2=O)N3)cc1 (stereo unspecified)	4% (inactive)
COc1ccc([C@@H]2Sc3ccccc3N(CCN(C)C)C(=O)[C@@H]2OC(C)=O)cc1	2% (inactive)
CCOC(=O)c1c(C)oc2ccc(O)c(CN(C)C)c12	0% (inactive)
COc1c(S(=O)(=O)n2nc(C)cc2C)ccc(Cl)c1Cl	3% (inactive)
